Laboratory results: PubChem BioAssay (Tox21)
Several values for one entry are separate records, joined by “and”; a condition that tells them apart may be missing. Equal values may be shown once. Inconclusive results are not listed. Where a structure was tested more than once in an assay, its records may differ in their call. Unmarked numbers belong to inactive results. Activity calls are given as the source filed them. Calls come from the whole dose curve; as a rule, active = well fitted inhibition curve with a large enough effect in the signal ratio in the repeat runs; inconclusive = weak or mixed curves, or effect the other way; inactive = flat fitted curve, though single readings scatter; the % refers to the signal ratio.
% is set by controls: 0 for no effect and ±100 for the full control effect; potency is the fitted concentration of half-maximal effect.

Assay: qHTS assay for small molecule disruptors of the mitochondrial membrane potential (AID 720635)
Details: HepG2 mitochondrial membrane potential, Mito-MPS dye ratio; series mostly up to 83.2 µM; ratio activity, negative = MMP loss: at the top concentration
Source text: U.S. Tox21 Program National Center for Advancing Translational Sciences [NCATS] NIH Chemical Genomics Center [NCGC] U.S. Environmental Protection Agency [EPA] National Institutes of Environmental Health Sciences [NIEHS] National Toxicology Program [NTP] U.S. Food and Drug Administration [FDA] Tox21 Assay Overview: Mitochondrial membrane potential (MMP), one of the parameters for mitochondrial function, is generated by mitochondrial electron transport chain that creates an electrochemical gradient by a series of redox reactions. This gradient drives the synthesis of ATP, a crucial molecule for various cellular processes. Measuring MMP in living cells is commonly used to assess the effect of chemicals on mitochondrial function. […] The dye accumulates in the mitochondria of healthy cells as aggregates, with red fluorescence. The mitochondrial potential collapses and the dye can no longer accumulate in the mitochondria and remains in the cytoplasm in monomers, with green fluorescence.
Tox21 Assay Protocol Summary: 2,000 HepG2 cells in 5 uL/well were dispensed into black, clear-bottom 1536-well plates using a Multidrop Combi (Thermo Scientific) dispenser. The assay plates were incubated overnight at 37C to allow cells to attach to the wells, followed by the transfer of 23 nL compound or DMSO vehicle by a pin tool (Kalypsys). The plates were incubated for 1 hr at 37C and 5% CO2, followed by the addition of 5 uL of 2X Mito-MPS dye (BD Biosciences) into each well using Flying Reagent Dispenser (Aurora Discovery) and then following 30 min incubation at 37C. Fluorescence intensity (490nm excitation and 535nm emission for monomers; and 540nm excitation and 590nm emissions for aggregates) was measured using an Envision plate reader.
For `CCCCCCCCCCCCCl`, the “ratio activity, negative = MMP loss” value was 12.2%.
For `CC(C)COC(=O)c1ccccc1C(=O)OCC(C)C`, the Potency was 68.6 µM (active).
In the case of `CCCCCCCC[N+](C)(CCCCCCCC)CCCCCCCC`, the Potency is reported as 1.72 µM (active) and 770 nM (active) and 2.43 µM (active).
With `ClC(Cl)(Cl)c1ccccc1` the “ratio activity, negative = MMP loss” value was -13.6%.
For `CCOP(=O)(O)OCC` (tested in a mixture with another compound), the Potency was 24.1 µM (active).
With `CC1(C)C(C(=O)OC(C#N)c2cccc(Oc3ccccc3)c2)C1(C)C` (stereo not given) the Potency was 30.9 µM (active).
For `Nc1ccc([N+](=O)[O-])cc1N`, the Potency was 30.6 µM (active).
For `C[N+](C)(C)CC(=O)[O-]`, the “ratio activity, negative = MMP loss” value was 9.78%.
For `N#CC(c1ccccc1)c1ccccc1`, the Potency was 7.69 µM (active).
With `CCC1(c2ccc(N)cc2)CCC(=O)NC1=O` (stereo not given) the Potency was “inactive”.
With `O=NN(c1ccccc1)c1ccccc1` the “ratio activity, negative = MMP loss” value was -5.22%.
With `O=P(OCCCl)(OCCCl)OCCCl` the “ratio activity, negative = MMP loss” value was 26.9%.
With `CCOP(=S)(OCC)SCn1c(=O)oc2cc(Cl)ccc21` the Potency was 29.3 µM (active) and 27.3 µM (active).
In the case of `CCNc1nc(Cl)nc(NC(C)(C)C#N)n1`, the Potency is reported as “inactive”.
With `ClC(Cl)=C(Cl)C(Cl)=C(Cl)Cl` the Potency was “inactive”.
With `Cn1c(-c2ccccc2)cc(-c2ccccc2)[n+]1C` the Potency was “inactive”.
With `CCC[CH2][Sn]([Cl])([CH2]CCC)[CH2]CCC` the Potency was 61.3 nM (active) and 122 nM (active).
In the case of `CN(C)c1nc(=O)n(C2CCCCC2)c(=O)n1C`, the “ratio activity, negative = MMP loss” value is reported as 19.9% [at 95.3 µM].
For `O=C(O)c1nn(Cc2ccc(Cl)cc2Cl)c2ccccc12`, the “ratio activity, negative = MMP loss” value was 19.7%.
For `ClC(Cl)(Cl)Br`, the Potency was “inactive”.
With `C[C@]12CC[C@H]3[C@@H](CCC4=CC(=O)CC[C@@H]43)[C@@H]1CC[C@@H]2O` the “ratio activity, negative = MMP loss” value was 24.1%.
For `Nc1ccc2ccccc2c1`, the “ratio activity, negative = MMP loss” value was 7.4%.
With `CC(C)Nc1ccc(Nc2ccccc2)cc1` the Potency was 21.1 µM (active) and 60.9 µM (active) and 61.1 µM (active).
In the case of `CCCCCCCCCC(CC)c1ccc(S(=O)(=O)O)cc1` (stereo not given), the Potency is reported as 61.1 µM (active).
With `OC(c1ccc(Cl)cc1)(c1cncnc1)c1ccccc1Cl` (stereo not given) the Potency was 49.4 µM (active) and 30.6 µM (active).
In the case of `CCCCCCCCCc1ccc(O)cc1`, the Potency is reported as 6.18 µM (active).
With `CC(C)CON=O` the Potency was “inactive”.
In the case of `c1ccc2c(c1)Nc1ccccc1S2`, the Potency is reported as 7.5 µM (active) and 4.33 µM (active).
In the case of `O=[N+]([O-])c1ccc(Cl)c([N+](=O)[O-])c1`, the Potency is reported as 8.77 µM (active) and 8.63 µM (active).
With `CCOP(=O)(OCC)OCC` the Potency was “inactive”.
For `CNC(=O)Oc1cccc2c1OC(C)(C)C2`, the “ratio activity, negative = MMP loss” value was -6.97%.
With `O=C1C(Cl)=C(Cl)C(=O)c2ccccc21` the Potency was 3.87 µM (active) and 4.86 µM (active).
For `CC(C)Nc1nc(Cl)nc(NC(C)C)n1`, the “ratio activity, negative = MMP loss” value was -8.59%.
For `COc1ccc(CO)cc1`, the Potency was “inactive”.
With `Cc1cccc(N=Nc2ccc(N(C)C)cc2)c1` the Potency was 24.8 µM (active) and 27.3 µM (active).
For `NC(=O)CN1CCCC1=O`, the “ratio activity, negative = MMP loss” value was -7.59% [at 39.1 µM].
With `CCOC(=O)c1ccccc1N` the Potency was “inactive”.
For `COP(=S)(OC)Oc1ccc(Sc2ccc(OP(=S)(OC)OC)cc2)cc1`, the Potency was 24.8 µM (active) and 30.6 µM (active).
With `CC(C)(O)C#N` the Potency was “inactive”.
In the case of `CC(C)(C#N)N=NC(C)(C)C#N`, the “ratio activity, negative = MMP loss” value is reported as -13.6%.
